Assay results: PubChem BioAssay AID720518 (National Center for Advancing Translational Sciences (NCATS), 2013)
Results filed as inconclusive are left out. Unmarked numbers belong to inactive results. The call rests on the fitted dose curve.

Assay: qHTS for Inhibitors of Cell Surface uPA Generation: Wild-type Protective Antigen (WT-PrAg) Counterscreen for Cherry-picked Compounds; further: 0% is about no effect
Conditions: cells, WT protective antigen toxicity counterscreen; series mostly up to 115 µM; activity (protection): at the top concentration

SMILES	activity (protection) [%]
Cc1nc(NC(=O)CSc2nnc(C3CC3)n2C)sc1C(=O)N(C)C	1.3
CCOc1cc(C(=S)N2CCOCC2)ccc1OC(=O)c1cccc(C)c1	-2.03
Cc1ccc2oc(C(=O)N(Cc3ccc(N(C)C)cc3)C3CCS(=O)(=O)C3)c(C)c2c1 (stereo not drawn)	-2.55
COC(=O)CNC(=O)COC(=O)/C=C/c1ccccc1[N+](=O)[O-]	-1.21
COc1ccc(-c2csc(NC(C)c3nc4cc(C(=O)NCCCO)ccc4n3Cc3ccc(C)cc3)n2)cc1 (stereo not drawn)	0.17
CC(C(=O)Nc1nccs1)c1ccc([N+](=O)[O-])cc1 (stereo not drawn)	4.26
Cc1cnc(C(=O)OCC(=O)Nc2ccc3c(c2)OCCO3)cn1	0.158
Cc1ccc(C(CC(=O)N2CCCC2)c2ccccc2)c(O)c1 (stereo not drawn)	-0.548
CCOc1cc(C)c(S(=O)(=O)N2CCCCC2)cc1C	-1.61
COc1ccc(N(CN2C(=O)c3ccccc3C2=O)C(=O)C(C)C)cc1	-0.0709
CCN(CC)c1ccc(C=NCCc2ccc(S(N)(=O)=O)cc2)cc1	-1.25
COc1ccc(NC(=O)/C(N=Nc2cc(S(=O)(=O)Nc3ccc(OC)cc3)ccc2OC)=C(\C)O)cc1	-1.2
COCCN(CCOC)c1nc(-c2ccc(C)cc2)nc2ccccc12	-1.39
Cc1ccc(C(O)(COC(=O)C(C)C)COC(=O)C(C)C)c(O)c1	-1.61
CN(c1ccccc1)S(=O)(=O)c1ccc(C(=O)Nc2nnc(C3CC3)o2)cc1	-1.7
O=C(NC1CC1)C1CCCN(C(=O)NC2CCCCC2)C1 (stereo not drawn)	-1.16
Cc1ccc(C(=O)NNC(=O)CNc2cccc(Cl)c2)cc1	-0.357
COc1cc(NC(=S)NCCc2ccc(S(N)(=O)=O)cc2)c(OC)cc1Cl	7.74
Cc1c(C(=O)N2CCN(S(=O)(=O)c3cccs3)CC2)oc2ccc(F)cc12	-0.128
O=C1CC(/C=C/c2ccc(Cl)cc2)=Nc2ccccc2N1	-1.15
CC1CCCC(NC(=O)CNC(=S)N(Cc2ccccc2)Cc2cccs2)C1C (stereo not drawn)	-1.4
CS(=O)(=O)c1ccc(Cl)c(NC(=O)COC(=O)CNC(=O)c2cccs2)c1	-0.596
CN(CC(=O)NCCCn1ccnc1)S(=O)(=O)c1ccc(Cl)cc1	0.0947
